High-throughput results deposited in PubChem BioAssay by several laboratories.
ERb SRC1 inh: blocks coactivator binding to human estrogen receptor beta. TR-FRET ER-beta LBD / SRC1-Cy5 peptide binding; receptor agonist-loaded with 1 µM estradiol. inhibition, % at 25.6 µM. 1.3% of 86,000 active;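 active means compounds whose percent inhibition of the receptor-coactivator binding signal exceeds about 50% in the single-dose screen, limit read from the data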
ERa coact pot: ER-alpha (human) coactivator binding potentiation; coactivator binding (% of control), % at 25.6 µM; 1.3% of 86,000 active; TR-FRET ERalpha-LBD/SRC-Cy5 coactivator binding, 2 h; 100 = basal binding, no effect; in the data active means activity above about 200%;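 further: binding measured in presence of low estradiol as agonist stimulus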
Candida biofilm: kills Candida albicans biofilms; C. albicans biofilm + clotrimazole, Alamar Blue; inhibition, % at 6 µM; 0.14% of 85,000 active;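 active means inhibition above 20%; inactive means inhibition below 20%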;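 further: preformed 24 hr biofilms exposed to compound for 48 hr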
Smad3 FoxH1 inh: inhibitors of human Smad3 transcription factor binding; TR-FRET Smad3/Dy647-FoxH1 peptide binding, europium anti-His; inhibition, % at 25 µM; 0.29% of 88,000 active; AID 630;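 active means compounds that reduce the energy-transfer binding signal between the protein and its labelled peptide by more than half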
Target sequence (P84022 whole entry, looked up): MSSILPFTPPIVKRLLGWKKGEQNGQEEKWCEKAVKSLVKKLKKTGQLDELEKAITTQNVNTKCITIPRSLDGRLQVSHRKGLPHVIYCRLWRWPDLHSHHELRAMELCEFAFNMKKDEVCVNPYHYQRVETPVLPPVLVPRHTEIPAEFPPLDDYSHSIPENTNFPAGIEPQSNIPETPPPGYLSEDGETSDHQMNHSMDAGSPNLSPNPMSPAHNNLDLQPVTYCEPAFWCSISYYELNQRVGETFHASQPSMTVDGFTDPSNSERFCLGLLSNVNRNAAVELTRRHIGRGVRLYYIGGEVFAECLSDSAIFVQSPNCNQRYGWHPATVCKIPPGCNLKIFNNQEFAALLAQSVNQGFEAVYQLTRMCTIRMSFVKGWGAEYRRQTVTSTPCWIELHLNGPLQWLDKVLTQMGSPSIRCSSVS
MT1-MMP txn act: activates MT1-MMP transcription. 0.16% of 86,000 active. activation factor at 10 µM. HT1080 MT1-MMP promoter luciferase reporter, luminescence, overnight; hits give high values;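 active means activation factor of at least 2 for MT1-MMP transcription at 10 µM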
ERa SRC1 inh: blocks coactivator binding to human estrogen receptor alpha; P03372; TR-FRET ER-alpha LBD / SRC-1 peptide, estradiol-bound; inhibition, % at 25.6 µM; 1.7% of 86,000 active; AID 629; in the data active means inhibition above about 50%
Of the large screens only hits and unclear results are named; the others gave an inactive call; [ ] = another dose, or the depositor's remark. Only some compounds are listed: those with a hit (about 3.8% of all), similar ones and a draw of the others.

CCOc1ccc2nc(NC(=O)CSc3nc4ccccc4c(=O)n3Cc3ccco3)sc2c1	ERb SRC1 inh 53[fluorescence artefact?]
COC(=O)c1ccsc1NC(=O)CSc1nnnn1-c1ccccc1SC	ERa coact pot 263[fluorescence artefact?]
NCS(=O)(=O)O	none (no result: ERb SRC1 inh, ERa coact pot, Candida biofilm, MT1-MMP txn act, ERa SRC1 inh)
CCCOC(=O)c1ccc(NC(=O)c2cn(CC)c3nc(C)ccc3c2=O)cc1	ERa coact pot 275[fluorescence artefact?], Smad3 FoxH1 inh 61[fluorescence artefact?]
COc1ccc(CC(=O)OCC(=O)Nc2ncc(Cl)cc2Cl)cc1OC	none
COc1cccc2cc(-c3nc(-c4cccs4)cs3)c(=O)oc12	ERa SRC1 inh 50[fluorescence artefact?]
COC(=O)c1ccc(COc2ccc3c4c(c(=O)oc3c2)CCC4)o1	ERa coact pot 240[fluorescence artefact?]
NC(=O)CSc1nc2scc(-c3ccco3)c2c(=O)n1-c1ccccc1	none
Nc1nc(-c2cccnc2)cc(-c2cc(-c3cccnc3)nc(N)n2)n1	none (no result: ERb SRC1 inh, ERa coact pot, Candida biofilm, MT1-MMP txn act, ERa SRC1 inh)
O=C(Nc1nc(-c2cc3ccccc3oc2=O)cs1)c1ccc(Br)o1	ERa coact pot 224[fluorescence artefact?]
CCn1cc(C(=O)Nc2cccc(C(=O)OC)c2)c(=O)c2ccc(C)nc21	none
CCc1cccc(OCCCN2C(=O)NC(C)(C)C2=O)c1	Candida biofilm 82
Oc1ccc(C=Nc2ccc(N3CCOCC3)cc2)c(O)c1	ERb SRC1 inh 69, ERa SRC1 inh 58
COc1ccc(CCn2c(=N)c(C(=O)NCc3ccco3)cc3c(=O)n4ccccc4nc32)cc1OC	none
Clc1ccc(-c2nn3c(-c4ccncc4)nnc3s2)c(Cl)c1	ERa coact pot 330
O=c1oc2ccccc2n1CSc1nc2ccccc2s1	MT1-MMP txn act 2.1
CCN(CC)C(=O)c1cnn(-c2ccccc2)c1NC(=O)c1ccccc1F	none
COc1ccccc1N/C(N)=N/c1nc(CSc2ccc(C)cc2)cc(=O)[nH]1	ERa coact pot 258[fluorescence artefact?]
COC(=O)[C@@]1(Cc2ccc(OC)cc2)[C@H]2c3cc(C(=O)N(C)C)n(CCc4ccccn4)c3C[C@H]2CN1C(=O)c1ccccc1	none (no result: ERb SRC1 inh, ERa coact pot, Candida biofilm, Smad3 FoxH1 inh, ERa SRC1 inh)
COc1ccc(-c2nc3n(c(=O)c2C#N)CCCS3)cc1	none (no result: MT1-MMP txn act)
CCC/C=C(\CCC)C(NS(=O)(=O)c1ccc(Cl)cc1)c1ccc(C(=O)OC)cc1 (configuration not stated)	none (no result: ERb SRC1 inh, ERa coact pot, Candida biofilm, Smad3 FoxH1 inh, ERa SRC1 inh)
CCC1=C2CC[C@H]3C(=O)N(CC)C(=O)[C@H]3[C@H]2[C@@]2(Cc3ccccc3)C(=O)N(CCOC)C(=O)N2C1=O	none (no result: ERb SRC1 inh, ERa coact pot, Candida biofilm, Smad3 FoxH1 inh, ERa SRC1 inh)
COCCn1c(SCC(=O)Nc2ccc(NC(=O)c3ccco3)c(OC)c2)nc2ccccc2c1=O	none
CCCc1nnc2n1N=C(c1ccc(OC)c(OC)c1)CS2	none
COC(=O)[C@H]1[C@@H]2C[C@H]3c4[nH]c5ccccc5c4CCN3C[C@H]2CC[C@@H]1OS(=O)(=O)O	none (no result: ERb SRC1 inh, ERa coact pot, Candida biofilm, MT1-MMP txn act, ERa SRC1 inh)
CC(C)(N=NC(C)(C)C1=NCCN1)C1=NCCN1	none (no result: ERb SRC1 inh, ERa coact pot, Candida biofilm, MT1-MMP txn act, ERa SRC1 inh)
CCc1nc(N)nc(N)c1-c1ccc(Cl)cc1	ERa coact pot 246
Cc1ccc(-c2n[nH]c(=S)n2/N=C/C=C/c2ccccc2[N+](=O)[O-])cc1	ERa coact pot 323, ERa SRC1 inh 53[fluorescence artefact?]
